From PubChem
Shown are actives, neighbours in structure and some others; about 0.52% of the full set was active somewhere.
S aureus helic – inhibitors of S. aureus replicative helicase, primary screen, biochemical, fluorescence unwinding readout. replicative DNA helicase (DnaC/DnaB), Staphylococcus aureus. purified S. aureus helicase, fluorescence unwinding assay. inhibition, % (no concentration beside the values). hit rate 0.05% among 120,000. AID 485395, 2010; in the data active means inhibition above about 25%, passing the limit was not always enough
Sa growth 42C – S. aureus growth inhibition at 42 and 30 °C, primary screen, LtaS inhibitor project, RN4220, two temperatures. OD600, 20 h, 42 °C; active compounds read low. relative growth, % (no concentration beside the values). AID 720641, 2013. hit rate 0.53% among 170,000;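 active means relative growth at most 50% at the other temperature and 20+ points below 30 °C, or under 10% at both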
Large screens that a line does not name were inactive.

Cn1c(N)nc(O)c1/C=C1/C=Nc2ccccc21	none
N#CC(C#N)=C(Nc1ccc(Br)cc1)SCc1ccc(F)cc1	none
N#Cc1c(NC(=O)C(F)(F)F)sc2c1CCCC2	Sa growth 42C -1.0
COc1ccc(-c2nc(CSCC(=O)N3CCCC3)c(C)o2)cc1	none
CC1(C)CC2CC(C)(CN2C(=O)Nc2ccccc2)C1 (stereo not given)	none
Cc1ccccc1Cc1c(C)nc2c(-c3ccccc3)c(C)[nH]n2c1=O	Sa growth 42C 0.5 (no result: S aureus helic)
N#CCOc1ccc(C(=O)NC2CCN(Cc3ccccc3)CC2)cc1	none
CC(=O)Nc1sc2c(c1C#N)CCC2	none
O=C(NCc1ccccc1)c1nc(S(=O)(=O)Cc2ccc(F)cc2)ncc1Cl	none (no result: S aureus helic)
COc1cc2nc3n(Cc4ccccc4)c4ccccc4n3c(=O)c2cc1OC	none
Cc1ccc(N(C)S(=O)(=O)c2cc3[nH]c(=O)c(=O)[nH]c3cc2C)cc1	none
COc1cccc(NC(=O)Cn2sc3ccccc3c2=O)c1	Sa growth 42C -0.2
CSc1ccc(S(=O)(=O)N(C)C)cc1	none
COC(=O)C1(O)CC(=O)c2ccccc2O1 (stereo not given)	none
O=C(Oc1ccccc1Cl)c1cc(-c2ccc3c(c2)OCCO3)on1	Sa growth 42C -0.1 (no result: S aureus helic)
CCOc1ccc(CCNC(=O)Cn2sc3nc(C)cc(C)c3c2=O)cc1	Sa growth 42C 6.2
O=C(Cn1cc(/C=C2/SC(=O)NC2=O)c2ccccc21)Nc1ccccc1	none
COc1ccc(C(CNC(=O)NCC(c2ccc(OC)cc2)N2CCCCC2)N2CCCCC2)cc1 (stereo not given)	none
COc1cccc(NC(=O)C(NCCO)c2ccccc2)c1 (stereo not given)	none
CCCCCCCCCCCCC[N+](C)(C)Cc1ccccc1	Sa growth 42C -0.8 (no result: S aureus helic)
CCNC(=O)c1ccc(-n2c(C)ccc2C)cc1	S aureus helic 29
O=C(CSC1=NC=NC2N=CNC12)N1CCN(Cc2ccc3c(c2)OCO3)CC1 (stereo not given)	none
CC(C)(C)NC1CCCCC1NS(=O)(=O)c1ccc(Cl)cc1 (stereo not given)	none
CN(c1ccnc(C(=O)N2CCOCC2)c1)S(=O)(=O)c1ccccc1	none
COc1ccc(CCN=C=S)cc1	Sa growth 42C 9.0
Oc1ccc(N=Cc2ccccc2O)cc1	none
Cc1cc2[nH]c(=O)c(=O)[nH]c2cc1S(=O)(=O)N1CCCc2ccccc21	none
CO[C@H]1C=CO[C@@]2(C)Oc3c(C)c(O)c4c(O)c(c5c(nc6cc(C)ccn65)c4c3C2=O)NC(=O)C(C)=CC=C[C@H](C)[C@H](O)[C@@H](C)[C@@H](O)[C@@H](C)[C@H](OC(C)=O)[C@@H]1C	none (no result: S aureus helic)
CC[C@@]1(O)C[C@H](O[C@H]2C[C@H](N(C)C)[C@H](O[C@H]3C[C@H](O)[C@H](O[C@H]4CCC(=O)[C@H](C)O4)[C@H](C)O3)[C@H](C)O2)c2c(cc3c(c2O)C(=O)c2c(O)cccc2C3=O)[C@H]1C(=O)OC	none (no result: S aureus helic)
CCc1ccc(Nc2c3c(nc4ccccc24)CCC3)cc1	Sa growth 42C 6.7
CCC[C@@H]1C[C@@H](C(=O)N[C@@H]([C@H]2O[C@H](SC)[C@H](O)[C@@H](O)[C@H]2O)[C@@H](C)O)N(C)C1	Sa growth 42C 0.0 (no result: S aureus helic)
CS(=O)(=O)c1ccccc1C(=O)Nc1nnc(-c2ccc(Cl)cc2)o1	none
COc1cc2c(C#N)c(N(C)CCc3ccc(OC)c(OC)c3)nc(N)c2c(N)n1	none
NC1CCOc2ccccc21 (stereo not given)	none
COC(=O)c1c2c(n3ccccc13)C(=O)c1ccccc1C2=O	none (no result: Sa growth 42C)
NC(=S)N1CCOCC1	none
Cc1cc(C(=O)/C(C#N)=N/Nc2cccc(Cl)c2)n(C(C)(C)C)n1	Sa growth 42C 5.4
Cc1sc2nc[nH]c(=S)c2c1-c1ccccc1	Sa growth 42C -0.5
Cc1noc(C)c1CSc1ncccc1C(=O)N1CCCC1c1cccs1 (stereo not given)	none
CN(C)C(=O)/C=C/c1ccc2c(c1)OCO2	none
Nc1cccc(-c2csnn2)c1	none
N#C/C(=C\Nc1cccc(Cl)c1)S(=O)(=O)Cc1ccco1	none (no result: S aureus helic)
O=C(NCc1cccnc1)c1cn(C2CC2)c2cc(N3CCN(C(=O)c4cccc(Cl)c4)CC3)c(F)cc2c1=O	Sa growth 42C 4.6
CC1CN(Cc2cc(Cl)c3cccnc3c2O)CC(C)O1 (stereo not given)	Sa growth 42C 0.6
O=c1[nH]c2nonc2nc1Nc1ccccc1F	none
Cn1nnnc1SCC(=O)NN1C(=O)NC(C)(c2ccccc2)C1=O (stereo not given)	none
COc1ccc(-c2n[nH]c(C(F)(F)F)c2-c2cc3ccccc3o2)c(O)c1	Sa growth 42C 3.9
CCc1c(C)sc2c1CCN(Cc1cccc(OC)c1)C2c1ccccc1 (stereo not given)	Sa growth 42C -1.1 (no result: S aureus helic)
Cc1nn(-c2ccc(N3CCCC3)nn2)c(C)c1CCC(=O)NCc1ccc2c(c1)OCO2	none
COc1cc2ccc3c(CCN(C)C)cc(OC)c(OC)c3c2cc1OC	none
CCc1ccc(C(=O)Nc2ccc(S(N)(=O)=O)cc2)cc1	none (no result: S aureus helic)
N#C/C(=N\Nc1cc(C(=O)O)cc(C(=O)O)c1)C(=O)c1ccccc1	none
CCc1c(C)sc2c1CCN(Cc1ccc(F)cc1)C2c1ccccc1 (stereo not given)	Sa growth 42C -1.1 (no result: S aureus helic)
CO[C@H]1/C=C/O[C@@]2(C)Oc3c(C)c(O)c4c(O)c(c5c(nc6cc(C)ccn65)c4c3C2=O)NC(=O)/C(C)=C\C=C\[C@H](C)[C@H](O)[C@@H](C)C(O)[C@@H](C)[C@H](OC(C)=O)[C@@H]1C (stereo not given in full)	Sa growth 42C -0.8 (no result: S aureus helic)
CC(C)n1nnc(CC(=O)O)n1	none
CO[C@@]1(NC(=O)CSCC#N)C(=O)N2C(C(=O)O)=C(CSc3nnnn3C)CSC21 (stereo not given in full)	Sa growth 42C -0.6 (no result: S aureus helic)
CO[C@@]12[C@H](COC(N)=O)C3=C(C(=O)C(C)=C(N)C3=O)N1C[C@@H]1N[C@@H]12	Sa growth 42C 0.0 (no result: S aureus helic)
COC(=O)c1ccc(-n2c(C)ccc2C)cc1	none
COc1ccc(N(Cc2cc(C)on2)S(=O)(=O)c2cc(C)ccc2C)cc1	none
COc1nsc(Br)c1C#N	none
CC1COc2c(N3CCN(C)CC3)c(F)cc3c(=O)c(C(=O)OCc4ccccn4)cn1c23 (stereo not given)	Sa growth 42C -1.0
O=S(=O)(c1ccc2c(c1)CCCN2)N1CCCCC1	none
C[n+]1ccc(/C=C/c2ccccc2O)c2ccccc21	S aureus helic 50
O=c1c(=NNc2ccccc2)c(=O)c2ccccc12	none (no result: S aureus helic)
Cc1ccc(S(=O)(=O)Nc2nc3ccccc3nc2N2CC(C)OC(C)C2)cc1 (stereo not given)	none
O=C1C(=O)N(c2cccnc2)C(c2ccccc2)/C1=C(/O)c1ccccc1 (stereo not given)	none
O=C(COc1ccc(/C=N/NC(=O)CSc2ncccn2)cc1)NCC1CCCO1 (stereo not given)	none
